Reference: the supplement of paper PMC6089552
About 300 (9.4%) of roughly 3,200 compounds showed activity. The sample as a whole holds a higher share of actives than the screen did.

Tested on: A673/TR/shEF
Test: cell viability (LOESS-normalised, relative to median of negative controls) (log2 ratio); higher = more viable cells (less compound effect), active = hit call of the paper (over 3 MAD below the median)
Conditions: treatment time: 72 h
Summary of the method: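 A673/TR/shEF Ewing sarcoma cells were plated at 1,500 per well in 384-well plates and cultured with or without doxycycline, added 24 h before compounds, to induce EWS-FLI1 shRNA knockdown. Library compounds at two or more concentrations, alongside DMSO controls, were applied for three days. Cell viability was measured by CellTiter-Glo luminescence on an Envision reader. Readings were LOESS-corrected per plate, divided by the median of negative controls and log2-transformed, and hits were wells lying at least three median absolute deviations from the median of all screened wells.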

[1] = 0.103 µM, library screen: screen3, EWS-FLI1 expression: high (no doxycycline)
[2] = 0.103 µM, library screen: screen3, EWS-FLI1 expression: low (doxycycline-induced shRNA knockdown)
[3] = 0.308 µM, library screen: screen3, EWS-FLI1 expression: high (no doxycycline)
[4] = 0.308 µM, library screen: screen3, EWS-FLI1 expression: low (doxycycline-induced shRNA knockdown)
[5] = 0.926 µM, library screen: screen3, EWS-FLI1 expression: high (no doxycycline)
[6] = 0.926 µM, library screen: screen3, EWS-FLI1 expression: low (doxycycline-induced shRNA knockdown)
[7] = 2.8 µM, library screen: screen3, EWS-FLI1 expression: high (no doxycycline)
[8] = 2.8 µM, library screen: screen3, EWS-FLI1 expression: low (doxycycline-induced shRNA knockdown)
[9] = 8.3 µM, library screen: screen3, EWS-FLI1 expression: high (no doxycycline)
[10] = 8.3 µM, library screen: screen3, EWS-FLI1 expression: low (doxycycline-induced shRNA knockdown)
[11] = 25 µM, library screen: screen3, EWS-FLI1 expression: high (no doxycycline)
[12] = 25 µM, library screen: screen3, EWS-FLI1 expression: low (doxycycline-induced shRNA knockdown)
[13] = 0.25 µM, library screen: screen1, EWS-FLI1 expression: high (no doxycycline)
[14] = 0.25 µM, library screen: screen1, EWS-FLI1 expression: low (doxycycline-induced shRNA knockdown)
[15] = 2.5 µM, library screen: screen1, EWS-FLI1 expression: high (no doxycycline)
[16] = 2.5 µM, library screen: screen1, EWS-FLI1 expression: low (doxycycline-induced shRNA knockdown)
[17] = 0.25 µM, library screen: screen2, EWS-FLI1 expression: high (no doxycycline)
[18] = 0.25 µM, library screen: screen2, EWS-FLI1 expression: low (doxycycline-induced shRNA knockdown)
[19] = 2.5 µM, library screen: screen2, EWS-FLI1 expression: high (no doxycycline)
[20] = 2.5 µM, library screen: screen2, EWS-FLI1 expression: low (doxycycline-induced shRNA knockdown)
[21] = 0.025 µM, library screen: screen1, EWS-FLI1 expression: high (no doxycycline)
[22] = 0.025 µM, library screen: screen1, EWS-FLI1 expression: low (doxycycline-induced shRNA knockdown)
[23] = 25 µM, library screen: screen1, EWS-FLI1 expression: high (no doxycycline)
[24] = 25 µM, library screen: screen1, EWS-FLI1 expression: low (doxycycline-induced shRNA knockdown)

Measured: cell viability (log2)

C[N+]1(C)[C@@H]2CC(OC(=O)C(O)(c3cccs3)c3cccs3)C[C@H]1[C@@H]1O[C@@H]12 (some centres not stated)
inactive: [1] -0.0419 | [2] -0.0363 | [3] -0.000855 | [4] 0.0413 | [5] 0.0247 | [6] 0.0262 | [7] 0.0531 | [8] 0.0434 | [9] 0.0573 | [10] 0.11 | [11] 0.0805 | [12] 0.115

Cc1occc(=O)c1C=CO
inactive: [13] 0.064 | [14] 0.0191 | [15] 0.188 | [16] 0.0363

CC1(C)S[C@@H]2[C@H](NC(=O)[C@H](N)c3ccc(O)cc3)C(=O)N2[C@H]1C(=O)O
active: [11] -0.676
inactive: [1] 0.0884 | [2] 0.104 | [13] 0.0883 | [14] 0.0656 | [3] -0.0334 | [4] 0.0742 | [5] 0.0733 | [6] 0.103 | [15] 0.14 | [16] 0.178 | [7] -0.017 | [8] 0.0291 | [9] 0.0293 | [10] 0.106 | [12] -0.0237

CC1(C)S[C@@H]2[C@H](NC(=O)C(C(=O)O)c3ccccc3)C(=O)N2[C@H]1C(=O)O (some centres not stated)
inactive: [13] 0.137 | [14] 0.0878 | [15] 0.243 | [16] 0.131

CC1(C)S[C@@H]2[C@H](NC(=O)[C@H](N)c3ccccc3)C(=O)N2[C@H]1C(=O)O
inactive: [13] 0.0882 | [14] 0.14 | [15] 0.142 | [16] 0.206

CC(=O)N1CCC[C@H]1C(=O)O
inactive: [13] 0.138 | [14] 0.0212 | [15] 0.184 | [16] 0.0486

C=C1c2cc(OC)ccc2NC(=O)N1c1ccccc1
inactive: [13] 0.0622 | [14] 0.09 | [15] 0.104 | [16] 0.0838

CC(C)NC[C@H](O)c1ccc(O)c(O)c1
inactive: [17] 0.15 | [18] 0.0965 | [19] 0.0541 | [20] 0.0273

COC(=O)C[C@H]1C(C)(C)[C@@H](OC(C)=O)[C@@H]2CC3=C4CC(=O)O[C@@H](c5ccoc5)[C@]4(C)CC[C@@H]3[C@@]1(C)C2=O
inactive: [13] 0.0358 | [14] 0.0144 | [15] 0.0778 | [16] 0.108

O=c1cc(O)cc(/C=C/c2ccc(O)c(O)c2)o1
inactive: [17] 0.159 | [18] 0.05 | [19] 0.0405 | [20] 0.104

COc1cc(/C=C/CO)ccc1O
inactive: [13] 0.0482 | [14] 0.111 | [15] 0.0791 | [16] 0.0869

Oc1cc(O)cc(/C=C/c2ccccc2)c1
inactive: [13] 0.0674 | [14] 0.00318 | [15] 0.07 | [16] 0.0614

COc1cc(O)cc(/C=C/c2ccccc2)c1
inactive: [13] 0.0443 | [14] 0.0713 | [15] 0.167 | [16] 0.125

Oc1cc(O)cc(/C=C/c2ccc(O)c(O)c2)c1
inactive: [21] 0.0929 | [22] 0.00184 | [13] 0.117 | [14] 0.0696 | [17] -0.0238 | [18] 0.0864 | [15] 0.0516 | [16] 0.151 | [19] 0.187 | [20] 0.0106 | [24] 0.162
active: [23] -0.42

Oc1ccc(/C=C/c2cc(O)cc(O)c2)cc1
inactive: [1] 0.0131 | [2] 0.0367 | [13] 0.0839 | [14] 0.0347 | [3] -0.0479 | [4] 0.0776 | [5] 0.0102 | [6] 0.0306 | [15] 0.127 | [16] 0.2 | [7] -0.00513 | [8] 0.017 | [9] -0.0335 | [10] 0.0785 | [12] 0.0525
active: [17] -1.5 | [18] -1.81 | [19] -2.99 | [20] -3.07 | [11] -0.23

C=C1CC/C=C(/C)CC[C@@H]2[C@@H]1CC2(C)C
inactive: [13] 0.102 | [14] 0.0257 | [15] 0.165 | [16] 0.118

CC1(C)CC[C@]2(C(=O)O)[C@H](O)C[C@]3(C)C(=CC[C@@H]4[C@@]5(C)CC[C@H](O)C(C)(C)[C@@H]5CC[C@]43C)[C@@H]2C1
inactive: [13] 0.0739 | [14] 0.0342 | [15] 0.0945 | [16] 0.121

CC1(C)C(=O)CCC2(C)C1CC(O)C1(C)C2CCC2(C)C(c3ccoc3)OC(=O)C3OC321 (configuration not stated)
inactive: [13] 0.0271 | [14] -0.0613 | [15] 0.1 | [16] -0.017

NC(N)=NCCSSCCN=C(N)N
inactive: [17] 0.208 | [18] 0.0937 | [19] 0.0577 | [20] 0.063

O=c1cccc2ccc(O)c(O)c2c1O
inactive: [13] 0.0319 | [14] -0.0442 | [15] 0.142 | [16] -0.0155

COc1cc(Cc2cnc(N)nc2N)cc(OC)c1OC
inactive: [13] 0.149 | [14] 0.184 | [15] 0.204 | [16] 0.321
active: [17] -0.215 | [18] -0.0762 | [19] -1.67 | [20] -2.59

COc1ccc(CN2CCN(Cc3cc(OC)c(OC)c(OC)c3)CC2)cc1
inactive: [13] 0.174 | [14] 0.0733 | [15] 0.142 | [16] -0.0868

COc1cc(O)cc(OC)c1OC
inactive: [13] 0.0343 | [14] 0.0156 | [15] 0.173 | [16] 0.0956

COc1ccc(-c2coc3cc(OC)cc(O)c3c2=O)cc1
inactive: [13] 0.0141 | [14] 0.0676 | [15] 0.102 | [16] 0.184

COc1cc(CN2CCN(Cc3ccco3)CC2)cc(OC)c1
inactive: [13] -0.0146 | [14] 0.0935 | [15] 0.0118 | [16] 0.0977

CCCS(=O)(=O)Nc1ccc(F)c(C(=O)c2c[nH]c3ncc(-c4ccc(Cl)cc4)cc23)c1F
active: [11] -0.179
inactive: [1] 0.0151 | [2] 0.0756 | [3] -0.0936 | [4] 0.103 | [5] -0.131 | [6] 0.105 | [7] -0.159 | [8] 0.126 | [9] -0.177 | [10] 0.106 | [12] 0.0931

COc1c(Cl)c(C)c2c(c1Cl)OC(=O)c1c(C)c(Cl)c(O)c(Cl)c1O2
inactive: [13] 0.0361 | [14] 0.0285 | [15] 0.0998 | [16] 0.0885

CC1CN(S(=O)(=O)c2cccc3cnccc23)CCN1 (configuration not stated)
inactive: [17] 0.246 | [18] 0.094 | [19] 0.214 | [20] 0.111

CN([C@@H](Cc1ccc(OS(=O)(=O)c2cccc3cnccc23)cc1)C(=O)N1CCN(c2ccccc2)CC1)S(=O)(=O)c1cccc2cnccc12
active: [15] -0.171 | [23] -0.315
inactive: [21] 0.267 | [22] 0.00847 | [13] 0.23 | [14] -0.0263 | [17] 0.0748 | [18] 0.07 | [16] 0.0275 | [19] 0.166 | [20] -0.012 | [24] 0.00423

COc1ccccc1NC1CC(C)N(C(=O)c2ccc(C)cc2)c2c(C)cccc21 (configuration not stated)
inactive: [13] 0.107 | [14] 0.0693 | [15] 0.128 | [16] 0.111

CCCN(CCC)C(=O)C(CCC(=O)O)NC(=O)c1ccccc1 (configuration not stated)
inactive: [13] 0.188 | [14] 0.0317 | [17] 0.129 | [18] 0.0785 | [15] 0.223 | [16] 0.0771 | [19] 0.121 | [20] 0.115

CC(C)C[C@H](NC(=O)[C@H](CCC(=O)O)NC(=O)CNC(=O)c1ccc(/C=C/C(=O)O)cc1)C(N)=O
active: [21] -0.138
inactive: [22] 0.0951 | [13] -0.0717 | [14] 0.0592 | [15] -0.0597 | [16] 0.0308 | [23] -0.00491 | [24] -0.0971

Nc1ccc(C(=O)NCC(=O)O)cc1
inactive: [13] 0.0323 | [14] 0.126 | [15] 0.15 | [16] 0.151

CC(=O)O[C@@H]1CC2C(C)(C)C(=O)CC[C@]2(C)C2CC[C@]3(C)C(=CC(=O)O[C@H]3c3ccoc3)[C@@]21C (some centres not stated)
inactive: [13] 0.0774 | [14] 0.142 | [15] 0.182 | [16] 0.164

CCCCC(=O)N(Cc1ccc(-c2ccccc2-c2nn[nH]n2)cc1)[C@H](C(=O)O)C(C)C
inactive: [1] 0.0298 | [2] -0.0095 | [3] 0.124 | [4] 0.0801 | [5] 0.0765 | [6] 0.054 | [7] 0.0694 | [8] 0.124 | [9] 0.00201 | [10] 0.078 | [11] 0.137 | [12] 0.104

COc1ccc(/C=C/C(=O)O)cc1OC
inactive: [13] -0.00585 | [14] -0.00138 | [15] 0.164 | [16] 0.0104

CC(C)N1C(=O)C(=Cc2cccs2)SC1=S
inactive: [13] 0.108 | [14] 0.0522 | [15] 0.148 | [16] 0.0877

O=C1CC[C@]23/C=C/C(=O)NCCCCNCCCNC(=O)/C=C/c4ccc(c2c4)O[C@@H]3C1
inactive: [13] 0.0958 | [14] 0.0883 | [15] 0.0986 | [16] 0.157
